Compounds with a hit are over-represented: about 2.6% of the library has one in this group of screens.
TWEAK-Fn14 inh – inhibitors of TWEAK-Fn14 signaling, primary screen, luciferase reporter cells, uHTS. TWEAK-stimulated Fn14 reporter cells, luciferase luminescence, 8 h. inhibition, % at 10 µM. hit rate 2% among 360,000. AID 1159606, 2016; in the data active means inhibition above about 50%
TROY signal inh – inhibitors of TROY-driven NF-kB signaling, primary screen, Q293 LMP1-TROYcd cells, NF-kB luciferase, uHTS; AID 1347056, 2019; inhibition, % at 10 µM; Q293 LMP1-TROYcd NF-kB luciferase reporter, 4 h; hit rate 0.98% among 360,000;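 active means compounds whose plate-normalised and pattern-corrected inhibition of the luciferase reporter signal at the single screening dose is 50% or more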
LMP1 NFkB inh – EBV LMP1-driven NF-kappaB luciferase reporter inhibitors, primary screen, cell-based, luminescence, single point. LMP1-induced NF-kappaB luciferase reporter cells. inhibition, % at 12.5 µM. hit rate 0.69% among 350,000; in the data active means inhibition above about 41%
LGR2 antag – inhibitors of bursicon-induced LGR2 CRE-luciferase signal, primary screen, cell-based, HEK293, CRE-luciferase reporter, bursicon stimulation; inhibition, % at 9.99 µM; hit rate 0.35% among 380,000; bursicon-stimulated, 4 h;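 active means drop in luminescence signal, shown as inhibition above about 50% in the replicate tests, limit read from the data, passing the limit was not always enough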;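 further: agonist challenge used bursicon conditioned medium at about half maximal strength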
EWS-Fli block – EWS/Fli-driven NR0B1 reporter inhibitors, primary screen, A673 cells, NR0B1 luciferase, luminescence, MLPCN library. viability-normalised. inhibition, % at 12.6 µM. hit rate 0.67% among 350,000;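 active means mean inhibition of at least 50% after viability correction, with every replicate also passing that limit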;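 further: firefly luciferase signal divided by Alamar Blue viability fluorescence both relative to DMSO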
A number is an active result; i = inactive; ? = inconclusive; nt = no result shown.

SMILES	TWEAK-Fn14 inh	TROY signal inh	LMP1 NFkB inh	LGR2 antag	EWS-Fli block
O=C1c2ccccc2C(=O)N1Cc1nn2c(-c3ccc(Cl)cc3)nnc2s1	i	i	i	nt	nt
C/C(=N\NC(=O)c1cc(Br)ccc1O)c1ccccn1	i	i	i	i	i
CCOCCOC(=O)C1=C(C)Nc2ccc(C)cc2S1	i	i	i	nt	nt
Cc1nnc(SCC(=O)Nc2cc(-c3cc(C)c(C)cc3C)nn2-c2ccccc2)s1	i	i	50.5	i	i
COc1ccc(NS(=O)(=O)c2cc(NC(=O)c3nn(C)c(=O)c4ccccc34)ccc2OC)cc1	52.9	i	i	i	i
COc1cccc(NC(=O)N2[C@@H]3CNC[C@H]2C3c2ccc(-c3cccc(OC)c3)cc2)c1 (some centres not stated)	nt	nt	nt	i	nt
COc1cc(-c2cc(-c3ccccc3)nc(SCC(=O)Nc3nccs3)c2C#N)cc(OC)c1OC	i	i	i	nt	nt
CC(=O)O[C@]1(C(C)=O)CC[C@H]2[C@@H]3C=C(C)C4=CC(=O)CC[C@@H]4[C@H]3CC[C@@]21C	i	i	52	i	i
O=C(Nc1ccc(F)cc1)N1CCCCN2[C@@H](CO)[C@@H](c3ccc(C#Cc4ccccc4)cc3)[C@@H]2C1	nt	nt	nt	i	63
C[C@H]1CN([C@@H](C)CO)C(=O)c2c(c3ccccc3n2C)-c2ccccc2CO[C@@H]1CN(C)S(=O)(=O)c1ccc(Cl)cc1	nt	nt	nt	i	i
Nc1nc(Sc2c([N+](=O)[O-])cc(C(F)(F)F)cc2[N+](=O)[O-])n[nH]1	i	i	i	i	55
C[C@@H]1CCCCO[C@H](CN(C)CC2CC2)[C@@H](C)CN([C@H](C)CO)C(=O)c2cc(NC(=O)Nc3ccccc3)ccc2O1	nt	nt	nt	i	nt
COc1ccc(-c2cnc3c(c2)C(=O)N([C@@H](C)CO)C[C@H](C)[C@H](CN(C)S(C)(=O)=O)O3)cc1	nt	nt	nt	i	i
Cc1ccc(S(=O)(=O)NCc2ccc(C(=O)N3CCN(c4ccc([N+](=O)[O-])cc4)CC3)cc2)cc1	50	i	i	i	i
COCC(=O)N1CC2(C1)[C@H](c1ccc(-c3cccc(F)c3)cc1)[C@H](CO)N2C(=O)COC	nt	nt	nt	i	nt
COc1ccc(NC(=O)C2Cc3c(-c4cccc(NC(C)=O)c4)ccnc3O2)cn1 (configuration not stated)	i	i	nt	i	63
COc1ccc(S(=O)(=O)Nc2ccc3c(c2)CC(=O)N([C@@H](C)CO)C[C@@H](C)[C@H](CN(C)C(=O)Nc2ccc(C(F)(F)F)cc2)O3)cc1	nt	nt	nt	i	i
O=C(NCC1COc2ccccc2O1)c1cc2ccccc2o1 (configuration not stated)	81	nt	i	nt	nt
CCCCN=C1NN=C(c2ccc(C)c(C)c2)CS1	i	i	i	i	i
COc1cccc(NC(=O)Nc2nc(SC(C)(C)C)ns2)c1	77	i	i	i	i
CCc1ccc(OCc2ccc(C(=O)O)o2)cc1	54	i	i	i	i
C[C@H](CO)N1C[C@H](C)[C@H](CN(C)C(=O)Nc2ccc3c(c2)OCO3)Oc2ncc(C#CC3(O)CCCC3)cc2C1=O	nt	nt	nt	i	i
Cc1ccc2nc(Cl)c3nnnn3c2c1	i	83.9	i	nt	nt
CCC(=O)N1C[C@@H](C)[C@H](OC)CN(C)C(=O)c2cc(NS(C)(=O)=O)ccc2OC[C@@H]1C	nt	nt	nt	i	i
COc1ccc(S(=O)(=O)Nc2ccc3c(c2)C(=O)N([C@H](C)CO)C[C@@H](C)[C@@H](CN(C)S(C)(=O)=O)O3)cc1	nt	nt	nt	i	i
SMILES	TWEAK-Fn14 inh	TROY signal inh	LMP1 NFkB inh	LGR2 antag	EWS-Fli block
Cc1ccc(C(=O)c2c(C)oc3c2C(=O)C(=O)c2ccccc2-3)cc1	54	i	46	nt	nt
O=C1C=CC2=C3c4cc(O)c(O)cc4CC3(O)COC2=C1O (configuration not stated)	86	i	i	i	i
C=C[C@]1(C)C=C2C(=O)[C@@]3(O)OC(=O)[C@@]4(CCCC(C)(C)[C@H]34)[C@@]2(O)CC1	104	i	nt	i	i
O=C1CSC(c2ccccn2)N1c1ccc(Cl)c(Cl)c1 (configuration not stated)	107	i	i	nt	nt
O=C(C[C@H]1CC[C@H]2[C@@H](COC[C@@H](O)CN2S(=O)(=O)c2ccccc2Cl)O1)N1CCC(Cc2ccccc2)CC1	nt	nt	nt	i	i
CN1C(=O)c2cc(NC(=O)NCc3ccccc3)ccc2OC[C@@H]2O[C@H](CC(=O)NCC3CCCCC3)CC[C@H]21	nt	nt	nt	i	i
Brc1ccc(-c2nc(-c3ccccn3)no2)o1	91	56	?	75	nt
CCNC(=S)NNC(=O)Cn1c(=O)c2c(ncn2CCOC)n(Cc2ccccc2)c1=O	93	i	i	i	i
O=c1c2c(nc3cc(-c4ccc(F)cc4)[nH]n13)CCCC2	80	56	i	?	nt
COc1ccc(C(=O)/C=C/C(=O)N(CC(=O)NC2CCCCC2)Cc2cccs2)c(O)c1	82	i	59	nt	64
C[C@H]1CN([C@@H](C)CO)C(=O)c2cc(NC(=O)NC3CCCCC3)ccc2O[C@@H]1CN(C)C	nt	nt	nt	i	i
